# The list is not random: actives were taken first. Their share in the collection is about 19%.
# HT1080NT lethal – kills 2HG-producing HT-1080-NT fibrosarcoma cells. HT-1080-NT fibrosarcoma viability, CellTiter-Glo ATP luminescence, 48 h. AID 686970. 360,000 compounds, 1.6% hits. Potency, µM (titrated, usually from 46.1 µM), for inactives: top-dose activity, negative = less viability, actives largely listed as cytotoxic;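 further: NT is the 2HG producing partner of a matched IDH1 knockdown line; potency means the concentration at half of the fitted maximal effect; 0% = DMSO-treated cells and -100% = media-only wells without cells; nearly all actives have a fitted effect of over 55% in size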
#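 Toxicity toward the 2HG-producing NT line was scored as %Activity, normalised to DMSO and no-cell wells, from CellTiter-Glo luminescence after 48 hours' treatment.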
# TDP1 cell CPT – DT40-hTDP1 cell growth loss with CPT | chicken DT40 Tdp1-/-;hTDP1 cells + 20 nM CPT, ATP luminescence, 48 h | Potency, µM (titrated, usually from 46.2 µM), inactives show at the top dose activity change, negative = growth inhibition, hits mostly inhibitors | 420,000 compounds, 12% hits; further: potency means the concentration at half of the fitted maximal effect; nearly all actives have a fitted effect of over 55% in size
#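 Cell growth measured by CellTiter-Glo luminescence after a minimum 48 h, 37 C compound exposure with 20 nM CPT in Tdp1-knockout DT40 cells stably expressing hTDP1, seeded 400/well; qHTS titration format.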
# IL1B secr inh – inhibitors of inflammasome signaling (IL-1 beta secretion); THP-1 LPS/ATP IL-1B secretion, AlphaLISA, 16 h; active compounds read low; activity change, % at 57.5 µM; 360,000 compounds, 4.7% hits; AID 743279; in the data active means activity change below about -50%; inconclusive means mostly about -30% to -49%
#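 THP-1 cells pretreated 1 hr with compounds (up to 57.5 uM final), then stimulated with LPS (250 ng/mL final) plus ATP (1.25 mM final); secreted IL-1B measured by AlphaLISA after 16 hr, decreased signal indicating inhibition.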
# TDP1 cell noCPT – qHTS for Inhibitors of human tyrosyl-DNA phosphodiesterase 1 (TDP1): qHTS in cells in absence of CPT; DT40 Tdp1-/- hTDP1 cells, no CPT, ATP luminescence, 48 h; Potency, µM (titrated, usually from 46.2 µM), inactives show at the top dose activity change, negative = growth inhibition, most hits filed as inhibitors; 420,000 compounds, 15% hits; AID 686978, 2013; further: potency means the concentration at half of the fitted maximal effect; nearly all actives have a fitted effect of over 55% in size
#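 Seeded 400 DT40-hTDP1 cells/well (vehicle DMSO, no 20 nM CPT); pinned compounds; ≥48 hr at 37 °C; CellTiter-Glo luminescence as viability measure.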
# HT1080 IDH1KD tx – kills HT-1080 cells with IDH1 knockdown; HT-1080 IDH1 knockdown viability, ATP luminescence, 48 h; Potency, µM (doses to about 46.1 µM), for inactives: top-dose activity, negative = toxicity, actives largely listed as cytotoxic; 360,000 compounds, 2% hits; AID 686971;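 further: potency means the concentration at half of the fitted maximal effect; 0% = DMSO wells and -100% = cell-free medium wells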
#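 In this qHTS, HT-1080 cells depleted of IDH1 are exposed for 48 h at 37 °C to compound titrations. Toxicity is scored from CellTiter-Glo luminescence, with DMSO as full viability and medium alone as none.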
# ELG1 DNA repair – inhibitors of ELG1-dependent DNA repair in HEK293T cells; HEK293T ELG1-luciferase reporter, luminescence, 16 h; DNA damage induced by 5-fluorouridine; Potency, µM (doses to about 46.1 µM), for inactives: at the highest dose activity change, negative = inhibition, most hits filed as inhibitors; 330,000 compounds, 2.3% hits; AID 504467; further: potency means the concentration at half of the fitted maximal effect; nearly all actives have a fitted effect of over 55% in size
#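 Luminescence from the luciferase reporter, measured 30 min after ONE-Glo reagent at room temperature, was the read-out. Beforehand, 2,000 cells per well were exposed for 16 hr at 37 °C to 5-fluorouridine together with compound or vehicle.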
# Numbers without * were called inactive; i = inactive; ? = inconclusive; . = not tested or not shown; [ ] = remark or other dose. Unless noted, the call rests on the fitted dose curve; in most records, active means well fitted curve in the direction sought with a large enough effect; inconclusive means small, poorly fitted or top-dose-only effect, or another doubt; inactive means no such curve, though single readings can be large; an effect the other way counts as inactive or inconclusive. Unless noted, on the % scale 0 is the no-effect control and ±100 the full control effect.
SMILES,HT1080NT lethal,TDP1 cell CPT,IL1B secr inh,TDP1 cell noCPT,HT1080 IDH1KD tx,ELG1 DNA repair
CCOc1ccc(OCCC(=O)OCC(=O)NC2CCCC2)cc1,8%,-8%,13,-13%,16%,?
Cc1cc(Nc2cccc(F)c2)nc(-c2ccccc2O)n1,?,?,-61*,?,?,-26%
Cc1cc(C)c2nc(NCCCNC(=S)NCCCN(C)C)c(C#N)cc2c1,?,5.8µM*,-21,5.8µM*,?,-10%
CCOCc1cc(CN2CCCC(CNC(=O)c3ccco3)C2)ccc1OC (stereo not drawn),-2%,-10%,20,1%,7%,11%
COc1ccc(CNC(=O)C[C@H]2C[C@H](C(=O)N3CCCCC3)[C@@]3(C)c4[nH]c5cc(CCC(=O)N(C)C)ccc5c4CCN3C2=O)cc1OC,-1%,-13%,-9,-15%,5%,12%
O=C1C(c2ccccc2)C(c2ccccc2)NC(c2ccccc2)C1c1ccccc1 (stereo not drawn),-19%,?,17,23µM*,-26%,8%
CC1(C)C=C2C(=NN(c3ccccc3)C(N)=C2C#N)CO1,-15%,13µM*,2,?,-1%,-15%
CCOc1ccc(-c2cc(CCCC(=O)NCc3cccnc3)no2)cc1,-17%,23µM*,0,21µM*,-12%,?
CCCN1C(=O)/C(=C/C=C2\N(CC)c3ccccc3C2(C)C)SC1=S,3%,?,-6,13µM*,-14%,5%
CCN1CCCC1CNC(=O)c1ccc2c(c1)NC(=O)/C(=C\c1ccc(C)cc1)S2 (stereo not drawn),?,?,-15,16µM*,0%,15%
COC(=O)CCC(C)C1CCC2C3C(OC(C)=O)CC4CC(O)CCC4(C)C3CC(O)C12C (stereo not drawn),-8%,?,12,16µM*,-7%,.
CC(=O)O[C@H]1[C@H](C)OC=C[C@@H]1OC(C)=O,27%,?,1,16µM*,12%,24%
COc1ccc(C(=O)NCc2nnnn2-c2ccc(C)c(C)c2)cc1,.,?,.,-27%,.,.
COC(=O)[C@]12CCCCC=C1N(Cc1ccco1)C(=O)[C@H](CC(=O)N1CCSCC1)C2,-4%,-3%,-6,-28%,5%,.
COC(=O)N1CCC2(CCCN(Cc3nccs3)C2)CC1,.,7%,.,-12%,.,.
COC(=O)c1cc(=O)n(CCc2ccccc2)c(=Nc2ccc(F)cc2)s1,?,?,1,?,-18%,-23%
CCc1nc(SCc2ccc(OCC(C)C)cc2)n[nH]1,-28%,4.6µM*,-20,?,?,?
CCC(C)n1c(SCC(=O)NC2CCS(=O)(=O)C2)nc2ccccc2c1=O (stereo not drawn),-3%,-22%,-9,-30%,-15%,9%
COc1cccc(-n2c(=O)c3cc(OC)c(OC)cc3n(CC(=O)Nc3ccc(F)cc3)c2=O)c1,.,?,.,-13%,.,.
CC1(Cc2cccc(F)c2)C(=O)Nc2ccc(-c3cccnc3)cc21 (stereo not drawn),-6%,12µM*,83,10µM*,0%,.
Cc1ccc(N(CC(=O)N2CCN(c3cccc(C)c3C)CC2)S(=O)(=O)c2c(C)nn(C)c2C)cc1,.,8.2µM*,.,9.2µM*,.,.
OCCNc1ncnc2ccc(Br)cc12,-10%,?,23,6.5µM*,-15%,9.2µM*
CCN(CC(=O)Nc1cc(S(=O)(=O)N2CCCCC2)ccc1Cl)Cc1ccccc1,0%,16µM*,6,18µM*,-23%,-5%
CC(=O)c1ccc2c3c(ccc([N+](=O)[O-])c13)CC2,2%,1%,-21,-25%,4%,.
COc1cccc(C(=O)Nc2ccccc2C(=O)OCc2cc(=O)n3c(C)csc3n2)c1,.,13%,.,-15%,.,.
SMILES,HT1080NT lethal,TDP1 cell CPT,IL1B secr inh,TDP1 cell noCPT,HT1080 IDH1KD tx,ELG1 DNA repair
Cc1ccccc1OCC(=O)NCCc1nc2ccccc2[nH]1,0%,-23%,13,?,4%,1%
COCCOC(=O)c1c(C)n(C)c2ccc(OC(=O)N3CCOCC3)cc12,-1%,-9%,16,-20%,-9%,-24%
Cc1nnc(SCC(=O)Nc2cccc(S(N)(=O)=O)c2)n1-c1ccccc1,14%,4%,25,7%,13%,9%
Cc1ccccc1C(=O)Nc1nnc(SCc2cc(=O)n3ccccc3n2)s1,.,-3%,.,-27%,.,.
O=C(CSc1ccccn1)Nc1ccc(NC(=O)CSc2ccccn2)cc1,0%,8%,8,5%,4%,5%
CCCc1cc(C(=O)NC(C)C2CCCO2)cs1 (stereo not drawn),?,5%,2,10%,9%,?
COc1cccc(CC2(CO)CCCN(Cc3ccccc3Cl)C2)c1 (stereo not drawn),-5%,?,0,?,-8%,-10%
Cc1ccc(S(=O)(=O)NCCCCCCNS(=O)(=O)c2ccc(C)cc2)cc1,-18%,?,-28,23µM*,-5%,.
CCCCn1nc(C(=O)N2CCN(S(=O)(=O)c3ccccc3)CC2)c2ccccc2c1=O,-3%,?,1,15µM*,1%,?
COc1cccc(Cn2cnc(-c3ccccc3OC)c2-c2cccnc2)c1,?,?,-6,?,-7%,.
O=C(CN1CCN(S(=O)(=O)c2ccccc2)CC1)Nc1ccc2c(c1)CCC2,-23%,?,?,15µM*,-10%,-63%
CC1(c2ccc(Cl)cc2)NC(=O)N(CN2CCOCC2)C1=O (stereo not drawn),2%,0%,0,-12%,9%,0%
Cc1cc(-c2ccccc2)nc(N/N=C/c2ccc([N+](=O)[O-])cc2)n1,-9%,?,-87*,?,-9%,13µM*
COc1ccc(NC(=O)/C=C/c2cc(Br)ccc2OC)cc1,-1%,?,-16,21µM*,0%,?
COc1cc2ccccc2cc1C(=O)Nc1ccc(N2CCN(C)CC2)cc1,?,?,-3,?,?,?
S=C(Nc1ccccc1)Nc1nc2ccccc2n1CCOc1ccc(Br)cc1,5%,-16%,2,?,1%,?
Cc1ccc2[nH]c(O)c(N=NC(=O)c3ccc(NS(=O)(=O)c4cccs4)cc3)c2c1,6%,15µM*,18,?,-4%,-21%
